Only some compounds are listed: those with a hit (about 11% of all), similar ones and a draw of the others.
L3MBTL1 inh: inhibitors of human L3MBTL1 | Q9Y468 | AlphaScreen L3MBTL1–H3K9me1 peptide binding | Potency, µM (doses to about 57.1 µM), inactives show at the highest dose activity, negative = inhibition, usual class: inhibitors | 230,000 tested, 0.66% active | AID 485360; further: on the % scale 0 is the no-effect control and ±100 the full control effect; nearly all actives have a fitted effect of over 60% in size
Target sequence (Q9Y468 whole entry, looked up): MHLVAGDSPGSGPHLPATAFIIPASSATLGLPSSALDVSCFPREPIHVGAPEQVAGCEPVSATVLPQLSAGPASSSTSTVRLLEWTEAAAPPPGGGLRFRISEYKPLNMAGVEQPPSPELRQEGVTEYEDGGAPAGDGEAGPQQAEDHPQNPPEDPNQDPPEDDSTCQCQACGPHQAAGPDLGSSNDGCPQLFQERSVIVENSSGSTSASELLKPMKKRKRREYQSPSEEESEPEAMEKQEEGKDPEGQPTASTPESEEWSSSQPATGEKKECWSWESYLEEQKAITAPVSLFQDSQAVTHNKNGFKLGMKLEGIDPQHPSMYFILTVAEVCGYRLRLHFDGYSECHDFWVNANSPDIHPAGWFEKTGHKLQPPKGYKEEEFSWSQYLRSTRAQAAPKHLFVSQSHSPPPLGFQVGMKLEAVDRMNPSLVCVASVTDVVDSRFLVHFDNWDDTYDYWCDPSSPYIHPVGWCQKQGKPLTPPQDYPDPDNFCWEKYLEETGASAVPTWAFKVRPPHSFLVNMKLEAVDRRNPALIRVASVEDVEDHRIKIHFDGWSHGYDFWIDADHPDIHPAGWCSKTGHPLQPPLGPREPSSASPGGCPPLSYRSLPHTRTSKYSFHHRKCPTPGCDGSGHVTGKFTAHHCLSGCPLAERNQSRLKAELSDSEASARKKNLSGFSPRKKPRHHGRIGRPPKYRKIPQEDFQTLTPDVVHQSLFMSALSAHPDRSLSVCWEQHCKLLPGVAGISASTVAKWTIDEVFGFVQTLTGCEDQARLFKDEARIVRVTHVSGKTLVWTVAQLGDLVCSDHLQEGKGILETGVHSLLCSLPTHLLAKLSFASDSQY
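AlphaScreen proximity signal between nickel-chelate acceptor and streptavidin donor beads (final 10 ug/mL) reports binding of 50 nM L3MBTL1 to 75 nM biotin-H3 K9me1 peptide; complex incubated with compounds 30 min at room temperature; cefsulodin titration as control.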
HP1b binding inh: blocks HP1-beta chromodomain binding to methylated histone tails; 390,000 tested, 0.56% active; P83916; Potency, µM (top dose mostly 114 µM), for inactives: top-dose activity change, negative = inhibition, usual class: inhibitors; AlphaScreen HP1-beta / biotin-H3K9me3 peptide binding; further: nearly all actives have a fitted effect of over 70% in size
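Compound inhibition of the preformed complex between 50 nM HP1-beta and 50 nM biotinylated H3K9me3 peptide was read by AlphaScreen. Buffer was PBS pH 7.4 with 0.01% Tween-20. Incubations ran 30 min at room temperature, with 10 ug/mL donor/acceptor beads.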
G9a block: blocks human histone lysine methyltransferase G9a. Potency, µM (series often up to 102 µM), inactives show top-dose activity, negative = inhibition, hits mostly inhibitors. G9a H3K9 monomethylation, AlphaScreen, 2 h. Q96KQ7. AID 504332. 350,000 tested, 8.8% active; further: on the % scale 0 is the no-effect control and ±100 the full control effect; nearly all actives have a fitted effect of over 75% in size
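Signal arises when biotinylated H3K9 peptide, once monomethylated, bridges streptavidin donor and antibody-captured acceptor beads. Enzyme at 20 nM was preincubated 15 min with test compounds; peptide 500 nM and SAM 20 uM then reacted for 2 h.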
JMJD2A Tudor inh: blocks the human JMJD2A Tudor domain | O75164 | AlphaScreen JMJD2A-Tudor / H3K4me3 peptide binding | Potency, µM (highest dose often 114 µM), without a hit: at the top dose activity change, negative = inhibition, hits mostly inhibitors | 390,000 tested, 4.4% active; further: on the % scale 0 is the no-effect control and ±100 the full control effect; nearly all actives have a fitted effect of over 50% in size
BAZ2B block: blocks human BAZ2B. 360,000 tested, 4.4% active. AlphaScreen BAZ2B-H3K14Ac peptide displacement. Q9UIF8. AID 504333. Potency, µM (top dose mostly 114 µM), inactives show top-dose activity change, negative = inhibition, hits mostly inhibitors; further: on the % scale 0 is the no-effect control and ±100 the full control effect; nearly all actives have a fitted effect of over 60% in size
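BAZ2B 50 nM plus b-H3(5-23)K14Ac 50 nM, PBS pH 7.4/0.01% Tween-20, 30 min RT; compound added (max 110 uM), 30 min RT; streptavidin donor/Ni-chelate acceptor beads 10 ug/mL final, 20 min dark; AlphaScreen read.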
Numbers without * were called inactive; u = inconclusive; x = no result shown; [ ] = another dose, or the depositor's remark. The call rests on the fitted dose curve; in most records, active means well fitted inhibition curve with a large enough effect; inconclusive means small, poorly fitted or top-dose-only effect; inactive means no such curve, though single readings can be large or run the other way. Potency means the concentration at half of the fitted maximal effect.

SMILES	L3MBTL1 inh	HP1b binding inh	G9a block	JMJD2A Tudor inh	BAZ2B block
CCOc1cc(-c2nnc(SCC(=O)NCCCOC)nc2-c2ccc(OC)c(OCC)c2)ccc1OC	x	4.8%	u	-8.7%	u
CCOC(=O)c1c(C)n(CCNC(C)=O)c2ccc(O)cc12	x	15.7%	-3.4%	-13.8%	-2.3%
O=C1CCc2cc(Cl)c(S(=O)(=O)Nc3ccc(Cl)c(Cl)c3)cc2N1	x	x	x	-14.2%	x
CC(C)CC(=O)Nc1cccc(-c2nc3ncccc3o2)c1	x	23.4%	16.0%	-5.1%	3.1%
COc1cc2cccc(OC)c(=O)c2c(OC)c1OC	-4.6%	21.7%	50.1µM*	-7.5%	-17.5%
Cc1ccc(N2C(=N)/C(=C3/Nc4ccccc4S3)C(c3ccccc3)C2=O)cc1 (stereo not drawn)	-0.3%	-3.4%	35.5µM*	u	11.3%
Cc1cccc(NC(=O)CN2C(=O)S/C(=C\c3ccc(O)c([N+](=O)[O-])c3)C2=O)c1	x	-24.3%	35.5µM*	50.1µM*	u
CCCOc1ccc(Cc2nn3c(=O)/c(=C/c4ccco4)sc3nc2=O)cc1	u	12.6%	u	56.2µM*	0.9%
CCC(C(=O)NC1CCC(C)CC1)n1nc(C)c2sc3ccccc3c2c1=O (stereo not drawn)	x	29.5%	-27.5%[59 µM]	6.0%	0.5%
CCc1ccccc1NNC(=O)c1cc(C)on1	10.1%	49.6%	3.16µM*	-10.3%	2.3%
CCOC(=O)N1CCN(C(=O)c2ccc3c(=O)n(CC4CCCO4)c(=S)[nH]c3c2)CC1 (stereo not drawn)	0.4%	62.1%	39.8µM*	50.1µM*	-26.1%
COc1ccc(N2CCN(S(=O)(=O)c3ccc(OC)c(C(=O)N4CCCCC4)c3)CC2)cc1	x	u	44.7µM*	-25.4%	-24.0%
CCN1CCOC(=O)C1CC(=O)Nc1cc(C)cc(C)c1 (stereo not drawn)	x	28.3%	3.55µM*	-14.9%	-11.5%
O=C(c1ccc([N+](=O)[O-])cc1)c1cc2ccc(O)cc2oc1=O	x	14.0%	50.1µM*	-11.6%	-24.6%
O=C(NCc1ccc(F)cc1)c1ccc(NC(=O)N2CC3CCCN3c3ccccc32)cc1 (stereo not drawn)	x	-8.9%	18.0%[59 µM]	u	8.2%
CCOc1ccc(N(CC)C(=O)c2cc3c(s2)-c2ccccc2OC3)cc1	x	24.3%	-14.2%[59 µM]	-5.8%	-3.6%
O=C1C=C(c2ccccc2)C(=O)N1Nc1ccccc1	x	20.8%	8.91µM*	-12.4%	-4.8%
Cc1ccsc1/C=C1/SC(N2CC(C)OC(C)C2)=NC1=O (stereo not drawn)	-1.8%	8.9%	44.7µM*	-10.5%	1.2%
Cc1cccc(C)c1-n1c(C)cc(/C=N/NC(=O)CSc2ncccn2)c1C	-2.0%	u	16.8%[59 µM]	50.1µM*	44.7µM*
Cc1nc(-c2ccc(S(=O)(=O)N3CCN(c4cc(Cl)ccc4C)CC3)cc2)co1	x	3.7%[57 µM]	-49.7%[59 µM]	-21.6%	-33.3%
CC/C(=N/O)c1cnnc(SC)n1	3.1%	11.2%	18.8%[59 µM]	-5.5%	2.9%
C[C@H](NC(=O)c1nc[nH]c1C(=O)N1CCNCC1)C(=O)OCc1ccccc1	3.4%	9.2%	-7.4%[2.33 µM]	35.5µM*	56.2µM*
O=C(CN1C(=O)C(c2ccc(F)cc2)=NC12CCCCCC2)Nc1ccc(F)c(Cl)c1	x	21.4%	0.4%[59 µM]	-18.8%	-2.7%
Cc1[nH]c(=S)c(C#N)c(-c2ccco2)c1C(=O)N(C)C	-10.6%	-24.7%	3.55µM*	3.98µM*	-35.7%
COc1cc(/C=N/Nc2ccc(Cl)c(C(=O)O)c2)ccc1OC(=O)c1ccco1	-16.7%	8.3%	22.4µM*	-14.1%	u
SMILES	L3MBTL1 inh	HP1b binding inh	G9a block	JMJD2A Tudor inh	BAZ2B block
COc1ccc(CNC(=O)c2cccc(N(C)C)c2)cc1	1.9%[11.4 µM]	37.2%	7.08µM*	-29.3%	u
O=C(CSc1nc2c([nH]c3ccccc32)c(=O)n1-c1ccccc1F)Nc1cccc(Cl)c1	x	20.1%[57 µM]	-3.0%[59 µM]	-15.2%	-14.6%
CC(=O)N1CCc2cc(S(=O)(=O)NC(Cc3ccccc3)C(=O)Nc3cccc(C)c3)ccc21 (stereo not drawn)	x	21.3%	u	-19.3%	x
COc1ccc2c(c1)c1c(c(=O)n(-c3ccc(OC)c(OC)c3)c(=O)n1Cc1ccc(F)cc1)n2C	x	-1.8%	-2.8%[59 µM]	-9.3%	-3.4%
COc1cccc(NCc2nnc3n2CCCCC3)c1	x	24.3%[57 µM]	-23.0%[59 µM]	6.8%	0.4%
COc1ccc(-n2c(COc3ccccc3)n[nH]c2=S)cc1	-3.8%[2.29 µM]	31.8%	14.0%[0.501 µM]	50.1µM*	-2.3%
COc1ccc(Cl)c2c1[nH]c1nc(SCc3ccccn3)nnc12	x	16.3%	2µM*	-15.1%	-25.4%
c1ccc(CNc2nc3ccccc3n2CCN2CCOCC2)nc1	-4.9%	19.2%	-26.4%[59 µM]	25.1µM*	70.8µM*
COc1ccc(C(=O)NCCc2nc3ccccc3[nH]2)cc1	x	45.2%	-31.6%[59 µM]	-10.8%	-2.7%
CCOC(=O)c1ccc(NC(=O)CC2C(=O)N(c3ccccc3)C(=O)N2C2CCCCC2)cc1 (stereo not drawn)	x	32.2%	-24.0%[59 µM]	-17.5%	-12.6%
Cc1[nH]c2ccc(F)cc2c1CCN(Cc1ccncc1)C(=S)Nc1ccccc1	x	-8.3%	u	u	x
CS(=O)(=O)c1nc(-c2ccco2)cc(C(F)(F)F)n1	-2.3%	x	31.6µM*	x	-0.7%
c1csc(CNc2nc3ccccc3n2CCN2CCOCC2)c1	x	25.3%	u	-3.6%	10.9%
Cc1ccc(C)c(CN2C(=O)C3(c4ccccc42)N(c2ccc(Cl)cc2)C(=O)CS3(=O)=O)c1 (stereo not drawn)	x	10.9%	-27.2%[59 µM]	-23.6%	-0.9%[57.1 µM]
COc1ccc(N2CCN(S(=O)(=O)CCNC(=O)COc3ccccc3F)CC2)cc1	x	9.1%[57 µM]	u	-17.6%	-6.1%
O=C1NCCCC2c3c(cc(Br)c(O)c3Br)OC12N1CCOCC1 (stereo not drawn)	14.4%	-29.8%	u	u	x
Cc1nn(C(=O)c2ccc(Cl)cc2)c(C)c1Sc1ccc(Cl)cc1	x	162.8%	131.0%[59 µM]	103.9%	135.1%
COc1cc(CN2CCN(Cc3ccccc3C(F)(F)F)CC2)cc(OC)c1OC	x	25.1µM*	-17.5%[2.33 µM]	0.794µM*	20µM*
O=[N+]([O-])c1ccc(OCCOCCOc2ccc([N+](=O)[O-])cc2)cc1	x	13.4%	-8.2%[59 µM]	-11.9%	-3.8%
OC(CN1CCCC1)Cn1ccc2ccccc21 (stereo not drawn)	x	23.3%	14.1µM*	20µM*	50.1µM*
CN(C)C(=O)c1ccc(NC(=O)COC(=O)C2CCN(S(=O)(=O)c3ccc4c(c3)OCCO4)CC2)cc1	-0.8%	28.5%	39.8µM*	0.7%	5.8%
CCOc1ccccc1NC(=O)c1nnn(CC(=O)Nc2ccccc2CC)c1N	x	13.1%	5.6%[59 µM]	-18.3%	x

Source: PubChem
